We go through 38 compounds from PubChem BioAssay (Tox21).

Results filed as inconclusive are left out. Entries that show only a call come without a potency. Calls of active or inactive are those of the source. Unless noted, calls come from the whole dose curve; as a rule, active = well fitted cell-killing curve with a large enough effect in the repeat runs; inconclusive = weak or mixed curves, or effect the other way; inactive = flat fitted curve, though single readings scatter.
Potency is the fitted concentration of half-maximal effect.

In the first experiment the test system is estrogen-related receptor alpha (ERRalpha) with PGC-1alpha coactivator, human. Put plainly: qHTS assay to identify small molecule antagonists of the estrogen related receptor signaling pathway with the pleiotropic PPARgamma coactivator (PGC) (AID 1224821; calls by dose curve; note: nearly all actives have a fitted effect of over 50% in size). Particulars: ERR/PGC reporter cell line, luciferase, antagonist mode; series mostly up to 46.1 µM. The essentials:
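Screening used NTP's PGC/ERR cells, dosed via pin tool with compound in DMSO alongside positive and negative controls. After 18 h at 37 C, One-Glo reagent sat 30 min at room temperature before luminescence detection.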
A general note: qHTS replaces the single test concentration by a dilution series.
On to `O=C1C2C=CC=CC2=NC(=S)N1CCN1CCC(=C(c2ccc(F)cc2)c2ccc(F)cc2)CC1` (stereo not drawn), for which the Potency is 25.6 µM (active).
Turning to `CCc1ccc2c(-c3cccc(Cl)c3)nc(=O)n(CC)c2n1`, the Potency entry was “inactive”.
Turning to `O=c1ccc2c(OCCCCc3ccccc3)c3ccoc3cc2o1`, the Potency entry is “inactive”.
On the same count and under the same terms, as for `Fc1ccc2[nH]c(CN3CCN(c4ccccn4)CC3)cc2c1`, the entry is “inactive”.
Take `O=C(Nc1ccncc1)c1cc([N+](=O)[O-])ccc1Cl`: the Potency entry is “inactive”.
On to `CC[n+]1c(/C=C/C=C2/N(C)c3ccccc3C2(C)C)sc2ccccc21`, for which the Potency was 0.492 µM (active).
Still for that read-out and setting: as for `CN1CCC2(CCN3CCc4c(oc5ccccc45)C3C2)N(C)C1=O` (stereo not drawn), the entry is “inactive”; as for `COc1cc2c(cc1O)CC[C@@H]1[C@@H]2CC[C@]2(C)[C@@H](O)CC[C@@H]12`, “inactive”; as for `O=C(O)c1ccccc1Nc1ccccc1`, “inactive”.
On the same count and under the same terms, the same measure for `S=C(S)N1CCCC1`: 3.22 µM (active).
On the same count and under the same terms, the same measure for `COc1cc2nc(N3CCCN(C)CC3)nc(NC3CCN(Cc4ccccc4)CC3)c2cc1OC`: 28.7 µM (active); for `OCc1ccc(-c2nn(Cc3ccccc3)c3ccccc23)o1`: “inactive”.
For `COC(=O)[C@H](NC(=O)c1cc(-c2ccccc2)nc2ccccc12)c1ccccc1`, the Potency entry was “inactive”.
Consider `CC(C)(C)[C@]1(O)CCN2C[C@H]3c4ccccc4CCc4cccc(c43)[C@@H]2C1`, for which the Potency is 17.4 µM (active).
Regarding `COc1ccccc1N1CCN(CCN(C(=O)c2ccc(F)cc2)c2ccccn2)CC1`, the Potency entry is “inactive”.
On the same count and under the same terms, as for `CC(C)(C)c1ccc(/C=C/C(=O)Nc2ccc3c(c2)OCCO3)cc1`, the entry is “inactive”.
Same read-out and setting: the same measure for `CCN(CC)CCCCCCCCOC(=O)c1cc(OC)c(OC)c(OC)c1`: “inactive”; for `CN1CCc2cccc3c2C1Cc1ccc(O)c(O)c1-3` (stereo not drawn): 26.6 µM (active); for `O=C1NC(c2cccc([N+](=O)[O-])c2)=CCN1c1ccccc1O`: “inactive”.
On to `COc1cccc(OC)c1OCCNCC1CSc2ccccc2O1` (stereo not drawn), for which the Potency entry was “inactive”.
Still for that read-out and setting: as for `COc1ccc(NC(=O)c2ccc(-c3ccc(-c4noc(C)n4)cc3C)cc2)cc1N1CCN(C)CC1`, the entry is “inactive”; as for `COc1ccccc1N1CCN(CCN2C(=O)CC3(CCCC3)CC2=O)CC1`, “inactive”.
Still for that read-out and setting: as for `Nc1nc(Cl)nc2c1ncn2[C@@H]1O[C@H](COP(=O)(O)OP(=O)(O)OP(=O)(O)O)C(O)[C@H]1O` (stereo partly drawn), the entry is “inactive”; as for `Nc1nc2ccc(Cl)cc2c2nc(-c3ccco3)nn12`, “inactive”.

Tested on in the next experiment: not listed separately
Put plainly: qHTS assay to identify small molecule antagonists of the estrogen related receptor signaling pathway with the pleiotropic PPARgamma coactivator (PGC) cell viability counter screen (AID 1224822). Particulars: ERR/PGC reporter cell line viability counter screen; series mostly up to 46.1 µM. The essentials: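 Viability counter-screen read by fluorescence intensity after 30 min with CellTiter-Fluor at 37 C; PGC/ERR reporter cells were exposed to compounds for 17.5 h at 37 C following a 6 h preincubation.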
Take `CCc1ccc2c(-c3cccc(Cl)c3)nc(=O)n(CC)c2n1`: the Potency entry was “inactive”.
In the case of `Cn1cc(C(F)(F)F)nc1-c1ccc(OCC(O)CNCCOc2ccc(O)c(C(N)=O)c2)cc1` (stereo not drawn), the Potency result is “inactive”.
Take `COc1ccccc1N1CCN(CCN(C(=O)C2CCCCC2)c2ccccn2)CC1`: the Potency entry is “inactive”.
Still for that read-out and setting: as for `O=c1ccc2c(OCCCCc3ccccc3)c3ccoc3cc2o1`, the entry is “inactive”; as for `Fc1ccc2[nH]c(CN3CCN(c4ccccn4)CC3)cc2c1`, “inactive”.
Regarding `O=C(Nc1ccncc1)c1cc([N+](=O)[O-])ccc1Cl`, the Potency entry is “inactive”.
The same measure, in the same setting: as for `CC[n+]1c(/C=C/C=C2/N(C)c3ccccc3C2(C)C)sc2ccccc21`, the figure is 3.9 µM (active); as for `C[C@@]1(C2CCCC2)Cc2cc(OCC(=O)O)c(Cl)c(Cl)c2C1=O`, “inactive”.
As to `CN1CCC2(CCN3CCc4c(oc5ccccc45)C3C2)N(C)C1=O` (stereo not drawn), the Potency result is “inactive”.
With `C[C@@H](CN1CCC(Cc2ccccc2)CC1)[C@@H](O)c1ccc(O)cc1`, the Potency result was “inactive”.
Still for that read-out and setting: as for `c1ccc(C(NCCNC(c2ccccc2)c2ccccc2)c2ccccc2)cc1`, the entry is “inactive”; as for `COc1cc2c(cc1O)CC[C@@H]1[C@@H]2CC[C@]2(C)[C@@H](O)CC[C@@H]12`, “inactive”; as for `O=C(O)c1ccccc1Nc1ccccc1`, “inactive”.
Consider `O=C(Nc1ccc2c(c1)CCN(Cc1ncn[nH]1)C2)c1ccccc1-c1ccc(C(F)(F)F)cc1`, for which the Potency entry is “inactive”.
As to `S=C(S)N1CCCC1`, the Potency was 0.287 µM (active).
Consider `COc1cc2nc(N3CCCN(C)CC3)nc(NC3CCN(Cc4ccccc4)CC3)c2cc1OC`, for which the Potency was 10.6 µM (active).
For `OCc1ccc(-c2nn(Cc3ccccc3)c3ccccc23)o1`, the Potency entry is “inactive”.
Still for that read-out and setting: the same measure for `O=C(CCSCc1ccco1)NNC(=O)N1Cc2ccccc2Oc2ccc(Cl)cc21`: “inactive”; for `COC(=O)[C@H](NC(=O)c1cc(-c2ccccc2)nc2ccccc12)c1ccccc1`: “inactive”.
With `CC(C)(C)[C@]1(O)CCN2C[C@H]3c4ccccc4CCc4cccc(c43)[C@@H]2C1`, the Potency entry was “inactive”.
As to `O=C(CCc1ccncc1)NNC(=O)N1Cc2ccccc2Oc2ccc(Cl)cc21`, the Potency entry was “inactive”.
Consider `COc1ccccc1N1CCN(CCN(C(=O)c2ccc(F)cc2)c2ccccn2)CC1`, for which the Potency result was “inactive”.
As to `NC(N)=NCc1cccc(I)c1`, the Potency result is “inactive”.
Turning to `O=C1NC(c2cccc([N+](=O)[O-])c2)=CCN1c1ccccc1O`, the Potency result is “inactive”.
Same read-out and setting: the same measure for `COc1cccc(OC)c1OCCNCC1CSc2ccccc2O1` (stereo not drawn): “inactive”; for `N=C(N)c1ccc(OCCCCCOc2ccc(C(=N)N)cc2)cc1` (tested in a mixture with another compound): “inactive”.
Take `C[C@]12C=CC(=O)C=C1CC[C@@H]1C2=CC[C@]2(C)[C@@H](C(=O)CN3CCN(c4cc(N5CCCC5)nc(N5CCCC5)n4)CC3)CC[C@@H]12`: the Potency entry was “inactive”.
With `COc1ccc(NC(=O)c2ccc(-c3ccc(-c4noc(C)n4)cc3C)cc2)cc1N1CCN(C)CC1`, the Potency entry is “inactive”.
As to `O=c1cc(N2CCOCC2)oc2c(-c3ccccc3)cccc12`, the Potency result was “inactive”.
For the compound `COCCOc1cc2ncnc(Cl)c2cc1OCCOC`, the Potency result is “inactive”.
For `COc1ccccc1N1CCN(CCN2C(=O)CC3(CCCC3)CC2=O)CC1`, the Potency entry is “inactive”.
Same read-out and setting: the same measure for `Nc1nc(Cl)nc2c1ncn2[C@@H]1O[C@H](COP(=O)(O)OP(=O)(O)OP(=O)(O)O)C(O)[C@H]1O` (stereo partly drawn): “inactive”; for `CCC1(O)CC2CN(CCc3c([nH]c4ccccc34)[C@@](C(=O)OC)(c3cc4c(cc3OC)N(C)C3[C@]45CCN4CC=C[C@@](CC)([C@@H](OC(C)=O)[C@]3(O)C(=O)OC)[C@H]45)C2)C1` (stereo partly drawn): “inactive”.
On the same count and under the same terms, the same measure for `Nc1nc2ccc(Cl)cc2c2nc(-c3ccco3)nn12`: “inactive”.
